This is part of a sample that, as a whole, favours compounds with a hit. Of some 83,000 tested, about 20% had one in any assay.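 Single-concentration screen, 48 h exposure, 96-well plates. Endpoint: percent growth. Below 10 = active.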 Activity calls are given as the source filed them.
Legend:
Experiment in all cases: NCI-60 one-dose screen, 48 h (100 = growth as untreated, 0 = no growth, -100 = all killed)
HCT-15 colon = details: 10 µM unless noted
SNB-75 CNS = details: 10 µM
SNB-19 CNS = details: 10 µM unless noted
U251 CNS = details: 10 µM unless noted
PC-3 prostate = details: 10 µM unless noted
SK-MEL-5 melanoma = details: 10 µM unless noted
UACC-62 melanoma = details: 10 µM unless noted
LOX IMVI melanoma = details: 10 µM unless noted
SK-MEL-28 melanoma = details: 10 µM unless noted
SK-MEL-2 melanoma = details: 10 µM unless noted
EKVX NSCLC = details: 10 µM unless noted
SN12C renal = details: 10 µM unless noted
TK-10 renal = details: 10 µM unless noted
CAKI-1 renal = details: 10 µM unless noted
A498 renal = details: 10 µM unless noted
CCRF-CEM leukemia = details: 10 µM unless noted
MOLT-4 leukemia = details: 10 µM unless noted
UO-31 renal = details: 10 µM unless noted
ACHN renal = details: 10 µM unless noted

Measured: growth

CC(C)OC(=O)N1CCOCC1
inactive: HCT-15 colon 101% | SNB-75 CNS 86% | SNB-19 CNS 98.5% | U251 CNS 101% | PC-3 prostate 86.9% | SK-MEL-5 melanoma 106% | UACC-62 melanoma 98.6% | LOX IMVI melanoma 102% | SK-MEL-28 melanoma 101% | SK-MEL-2 melanoma 101% | EKVX NSCLC 126% | SN12C renal 97.7% | TK-10 renal 101% | CAKI-1 renal 105% | A498 renal 90.3% | CCRF-CEM leukemia 102% | MOLT-4 leukemia 110%

COc1ccc(CN2CCc3c(Sc4ccccc4)nc(N)nc3C2=O)c(OC)c1
inactive: HCT-15 colon 66.8% | SNB-75 CNS 66.5% | SNB-19 CNS 82% | U251 CNS 72.3% | PC-3 prostate 52.1% | SK-MEL-5 melanoma 51.1% | UACC-62 melanoma 52.5% | LOX IMVI melanoma 71.3% | SK-MEL-28 melanoma 90.9% | SK-MEL-2 melanoma 58.6% | EKVX NSCLC 57% | SN12C renal 53.1% | UO-31 renal 29.6% | TK-10 renal 59.9% | ACHN renal 65% | CAKI-1 renal 27.7% | A498 renal 66% | CCRF-CEM leukemia 46.7% | MOLT-4 leukemia 35.5%

COc1ccc2c(c1)OC1=C(C(=O)OC1)C2c1cc(OC)c2c(c1)OCO2 (stereo unspecified)
active: SK-MEL-5 melanoma -54.3% | MOLT-4 leukemia 5.79%
inactive: HCT-15 colon 19.2% | SNB-75 CNS 36.5% | SNB-19 CNS 29% | U251 CNS 19.9% | PC-3 prostate 22% | UACC-62 melanoma 39.7% | LOX IMVI melanoma 17.2% | SK-MEL-28 melanoma 64.4% | SK-MEL-2 melanoma 43.2% | EKVX NSCLC 51.2% | SN12C renal 23.8% | UO-31 renal 41.6% | TK-10 renal 47.3% | CAKI-1 renal 42.7% | A498 renal 24.2% | CCRF-CEM leukemia 16.3%

C=C1CCC2C3(C)COC(c4ccccc4)OC3CCC2(C)C1/C=C/C1=CCOC1=O (stereo unspecified)
active: CCRF-CEM leukemia -46.7%
inactive: HCT-15 colon 45.6% | SNB-75 CNS 51.7% | SNB-19 CNS 71.8% | U251 CNS 40.1% | PC-3 prostate 26.6% | SK-MEL-5 melanoma 76.5% | UACC-62 melanoma 58.8% | LOX IMVI melanoma 16.1% | SK-MEL-28 melanoma 98.1% | SK-MEL-2 melanoma 51.3% | EKVX NSCLC 96.1% | SN12C renal 24% | UO-31 renal 52.6% | TK-10 renal 61.3% | ACHN renal 71.3% | A498 renal 106% | MOLT-4 leukemia 45.5%

COc1ccc(C(=O)NC(=O)Nc2cc3c(cc2F)/C(=C/c2[nH]c(C)c(CCC(=O)O)c2C)C(=O)N3)c(F)c1
inactive: HCT-15 colon 28% | SNB-19 CNS 20% | PC-3 prostate 22.6% | SK-MEL-5 melanoma 59.6% | UACC-62 melanoma 31.3% | LOX IMVI melanoma 38.5% | SK-MEL-28 melanoma 44.4% | SK-MEL-2 melanoma 22.1% | EKVX NSCLC 65.3% | SN12C renal 27.6% | UO-31 renal 58.6% | ACHN renal 65.5% | A498 renal 12.3% | MOLT-4 leukemia 33.9%
active: SNB-75 CNS 9.65% | U251 CNS 9.72% | CCRF-CEM leukemia 7.61%

C=C[C@@H]1C[C@H](O)Cc2ccccc2N1
active: CCRF-CEM leukemia -30.7%
inactive: HCT-15 colon 103% | SNB-75 CNS 102% | SNB-19 CNS 108% | U251 CNS 99.1% | PC-3 prostate 106% | SK-MEL-5 melanoma 110% | UACC-62 melanoma 102% | LOX IMVI melanoma 104% | SK-MEL-28 melanoma 112% | SK-MEL-2 melanoma 123% | EKVX NSCLC 107% | SN12C renal 103% | UO-31 renal 99.5% | TK-10 renal 95.5% | ACHN renal 107% | A498 renal 99.9%

O=[N+]([O-])c1cc(S(=O)(=O)Oc2ccccc2)ccc1Cl
active: U251 CNS 0.0855% | SK-MEL-5 melanoma 6.43% | LOX IMVI melanoma -80.1% | SK-MEL-28 melanoma -18% | UO-31 renal -87.7% | CAKI-1 renal -89.4% | CCRF-CEM leukemia -22.1%
inactive: HCT-15 colon 40.5% | SNB-75 CNS 52.2% | SNB-19 CNS 30.6% | PC-3 prostate 25.5% | UACC-62 melanoma 65.8% | SK-MEL-2 melanoma 87.5% | EKVX NSCLC 65% | SN12C renal 29.6% | TK-10 renal 52.3% | ACHN renal 37.6% | A498 renal 96.7% | MOLT-4 leukemia 19.4%

COc1ccc(-c2cn(-c3cccc(C(=O)/C=C/c4cc(OC)c(OC)c(OC)c4)c3)c(=O)[nH]2)cc1OC
inactive: HCT-15 colon 82.1% | SNB-75 CNS 58.2% | SNB-19 CNS 108% | U251 CNS 71.6% | PC-3 prostate 81.5% | SK-MEL-5 melanoma 88.3% | UACC-62 melanoma 73.1% | LOX IMVI melanoma 69.4% | SK-MEL-28 melanoma 98.9% | SK-MEL-2 melanoma 75.3% | EKVX NSCLC 98% | SN12C renal 78.1% | UO-31 renal 68.3% | TK-10 renal 96.1% | ACHN renal 81.8% | CAKI-1 renal 96% | A498 renal 90.3% | MOLT-4 leukemia 70.4%

COC(=O)C1CCCN1C(=O)[C@@H]1CCCN1C(=O)[C@H](Cc1c[nH]c2ccccc12)NC(=S)Nc1cc(C(F)(F)F)cc(C(F)(F)F)c1 (stereo partly specified)
inactive: HCT-15 colon 40% | SNB-75 CNS 55.1% | SNB-19 CNS 49.7% | U251 CNS 35.9% | PC-3 prostate 20.4% | SK-MEL-5 melanoma 58.1% | UACC-62 melanoma 63.6% | LOX IMVI melanoma 36.1% | SK-MEL-28 melanoma 80.9% | SK-MEL-2 melanoma 67.5% | EKVX NSCLC 49.8% | SN12C renal 65.5% | UO-31 renal 49.7% | TK-10 renal 56.7% | CAKI-1 renal 33.7% | A498 renal 65.4% | CCRF-CEM leukemia 24% | MOLT-4 leukemia 27%

From PubChem BioAssay (NCI)
